# This is one part of a sample in which hits are shown more often than they occur.
# RE007 growth inh: less growth of the S. pombe RE007 Vpr strain; 360,000 tested, 0.21% active; S. pombe RE007 Vpr strain, BacTiter-Glo ATP luminescence, 24 h; AID 651644; Potency, µM (highest dose often 92.2 µM), for the others: top-dose activity change, negative = less growth, hits mostly inhibitors; active means well fitted falling curve with a large enough effect; inconclusive means small, poorly fitted or top-dose-only effect; inactive means no such curve, though single readings can be large or run the other way; further: potency means the concentration at half of the fitted maximal effect; on the % scale 0 is the no-effect control and ±100 the full control effect; nearly all actives have a fitted effect of over 50% in size
#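 Fission yeast strain RE007, carrying one chromosomally integrated HIV-1 vpr copy, was seeded at OD 0.01 in PMG+AL medium with 23 nL pinned compound. After 24 h at 30 °C and 99% humidity, viability was read by BacTiter-Glo luminescence.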
# TbPYK inhibitor: inhibitors of Trypanosoma brucei pyruvate kinase | TbPYK enzyme, Kinase-Glo Plus ATP luminescence, 45 min | Potency, µM (doses to about 76.8 µM), without a hit: at the top dose activity, negative = inhibition, usual class: inhibitors | 410,000 tested, 0.12% active; further: potency means the concentration at half of the fitted maximal effect; on the % scale 0 is the no-effect control and ±100 the full control effect; nearly all actives have a fitted effect of over 50% in size
#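 Readout: single end-point luminescence (Kinase-Glo Plus, 10 min). Reaction conditions were TbPYK/substrate plus 130 uM ADP, 45 min at RT, pH 7.2 TEA buffer. No-enzyme wells served as controls, and data were normalized before concentration-response fitting.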
# Shiga inhibitor: blocks Shiga toxin action in Vero cells; inhibition, % at 38.7 µM; AID 2315; 290,000 tested, 9.2% active; Vero cells, Shiga toxin protein synthesis inhibition reporter; in the data active means inhibition mostly above about 28%, no sharp cut-off; inactive means mostly below about 43%; further: 0% is about no effect
# LmPK inh: LmPK (Leishmania mexicana) enzyme inhibition. purified LmPK, Kinase-Glo ATP luminescence, 1 h. Potency, µM (highest dose often 57.5 µM), for inactives: at the highest dose activity change, negative = inhibition, actives largely listed as inhibitors. 290,000 tested, 0.37% active; further: potency means the concentration at half of the fitted maximal effect; on the % scale 0 is the no-effect control and ±100 the full control effect
#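 ATP generated from ADP (0.1 mM) and PEP (0.5 mM) by 0.1 nM LmPK over 1 h at room temperature (pH 7.2 imidazole buffer) was detected by coupled luciferase luminescence. Values were normalized to uninhibited and no-enzyme wells.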
# FBPA Giardia inh: blocks Giardia fructose-bisphosphate aldolase activity | A8B2U2 | purified Giardia FBPA | Potency, µM (titrated, usually from 59.6 µM), for inactives: at the top dose activity, negative = inhibition, usual class: inhibitors | 290,000 tested, 0.71% active | AID 2451; further: potency means the concentration at half of the fitted maximal effect; on the % scale 0 is the no-effect control and ±100 the full control effect; nearly all actives have a fitted effect of over 55% in size
# Target sequence (A8B2U2 whole entry, looked up): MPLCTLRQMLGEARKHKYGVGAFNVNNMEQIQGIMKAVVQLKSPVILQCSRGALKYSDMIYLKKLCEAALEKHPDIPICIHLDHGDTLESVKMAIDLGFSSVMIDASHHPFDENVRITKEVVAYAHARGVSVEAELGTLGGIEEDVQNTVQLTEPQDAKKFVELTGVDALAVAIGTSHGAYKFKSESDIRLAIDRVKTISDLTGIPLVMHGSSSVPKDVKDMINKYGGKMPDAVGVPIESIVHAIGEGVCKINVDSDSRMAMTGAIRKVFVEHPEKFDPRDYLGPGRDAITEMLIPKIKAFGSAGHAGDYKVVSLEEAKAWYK
#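 Giardia FBPA (40 nM reagent) was preincubated 10 min at RT with compound (up to 57.5 uM final), then substrate plus GAPDH/TPI/NAD/arsenate coupling system with diaphorase/resazurin was added; resorufin fluorescence (525/598 nm) was read after 20 min.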
# Cycloheximide cs: counter-screen for Shiga toxin inhibitors: cycloheximide protein synthesis inhibition. cell reporter, cycloheximide protein synthesis inhibition counterscreen. max response, %. 300,000 tested, 12% active. AID 2314; in the data active means max response mostly above about 13%, no sharp cut-off; inactive means mostly below about 14%; further: read at 38.3 µM for the half of the compounds with a filed dose; 0% is about no effect
# Numbers without * were called inactive; ? = inconclusive; nt = no result given; + = active, no number; [ ] = another dose, or the depositor's remark. Unless noted, the call rests on the fitted dose curve; in most records, active means well fitted curve in the direction sought with a large enough effect; inconclusive means small, poorly fitted or top-dose-only effect, or another doubt; inactive means no such curve, though single readings can be large; an effect the other way counts as inactive or inconclusive.
SMILES,RE007 growth inh,TbPYK inhibitor,Shiga inhibitor,LmPK inh,FBPA Giardia inh,Cycloheximide cs
COc1ccc(-c2cc3ccccc3s2)cc1[C@H]1[C@H]2C=CC[C@@H](C)[C@@H]2C(=O)N1Cc1ccccc1,-7%,1%,44,-6%,3%,3
COC(=O)Cc1ccc(NC(=S)NCCO)cc1,2%,0%,2,5%,-1%,1
C/C(=N\Nc1ccc(C(=O)O)cc1)c1ccc(Cl)s1,0%,2%,62*,-4%,-3%,40*
Cc1ccc(SC2=C(Sc3ccc(C)cc3)C(=O)c3ccccc3C2=O)cc1,-13%,?,37*,?,?,28*
Cc1ccc(CNC(=O)c2c(-c3ccc(Br)cc3)noc2C)o1,nt,-1%,nt,nt,nt,nt
C=CCSc1cc(C)nc2c(-c3ccccc3)cnn12,-22%,-2%,80*,3%,1%,63*
Cc1cc(C)c(NC(=O)C[C@H](CC(=O)O)c2cccc3ccccc23)c(C(=O)N2CCC3(CCCC3)CC2)c1,nt,4%,nt,nt,18%,nt
O=C(c1ccccc1Br)N1N=C(c2ccccc2)CC1c1ccccc1F (configuration not stated),2%,-3%,-9,5%,7%,12
COc1ccc(C2C(C(=O)c3cccs3)=C(O)C(=O)N2c2cccc(C)n2)cc1OC (configuration not stated),-1%,0%,32*,-5%,-23%,19*
Cc1nnc(SCCC(=O)Nc2nc(-c3ccccc3)ns2)s1,-2%[3.69 µM],nt,22,0%,-7%,11
O=C(CSc1nc2ccccc2o1)N/N=C/c1ccc(O)c(O)c1,2%,-4%,31*,-2%,-26%,22*
COc1ccc(NC(=O)CN2C(=O)NC3(CCCCC3C)C2=O)cc1OC (configuration not stated),23%,-3%,nt,nt,nt,nt
COc1ccccc1CN(C)C(=O)COC(=O)c1cc(C)oc1C,16%,-3%,nt,nt,nt,nt
CN(CCCNC(=O)c1cccc(N2CCCC2=O)c1)c1ccccc1,-5%,-10%,15,-7%,-30%,16*
Cc1ccc(CN2CCN(C(=O)C3CCCO3)CC2)cc1 (configuration not stated),5%,2%,-8,-4%,0%,1
N#C/C(=C\c1ccco1)Sc1nc2ccccc2s1,-6%,1%,39*,12%,-17%,69*
Cc1sc(NC(=O)c2ccco2)c(C(c2cccnc2)N2CCN(C)CC2)c1C (configuration not stated),-29%,-7%,-10,6%,10%,-1
CC(C)Oc1ccc(CNC(=O)Nc2ccc3c(c2)N(C)C(=O)c2ccccc2S3)cc1,nt,1%,nt,nt,nt,nt
Cc1ccnc(NC(=O)COc2ccc(Cl)cc2)n1,0%,5%,41,0%,4%,25*
O=C(N/N=C/C(Cl)=C/c1ccccc1)c1ccco1,-11%,0%,71*,2%,-1%,51*
Cc1cc(N2CCN(C)CC2)nc2ccc(NC(=O)c3ccc(Br)o3)cc12,14%,-28%,101*,1%,-7%,26*
COCc1c(C(=O)Nc2nc(C)cs2)oc2ccccc12,-10%,1%,44*,6%,-8%,25*
Cc1cc(C)n(-c2ccc(Cl)c(C(=O)O)c2)n1,-5%,-4%,46,0%,-6%,44*
CN(CCc1ccccn1)C(=S)NC(=O)c1ccco1,0%,-13%,-19,-5%,?,-3
CCCCOC(=O)c1ccc(OC(=O)c2sc3ncn(Cc4ccccc4Cl)c(=O)c3c2C)cc1,nt,-3%,nt,nt,nt,nt
SMILES,RE007 growth inh,TbPYK inhibitor,Shiga inhibitor,LmPK inh,FBPA Giardia inh,Cycloheximide cs
O=C(CS(=O)(=O)c1ccccc1)c1ccc2c(c1)OCCO2,17%,6%,58*,13µM*,1%,45*
COc1ccc(N=NC2=C(O)CC(C)(C)CC2=O)cc1,-2%,-4%,124*,-7%,3%,47*
C/C(CC(=O)Nc1ccc(Cl)c(C(F)(F)F)c1)=N\NC(=O)c1cc2ccccc2cc1O,1%,2%,-7,-2%,-11%,13*
CCOC(=O)N/N=C/c1cccc(Cl)c1Cl,nt,0%,79*,1%,-15%,40*
COc1ccc(S(=O)(=O)NCCc2sc(-c3ccccc3)nc2C)cc1OC,nt,-2%,nt,nt,nt,nt
COc1ccc(OCc2cc(C(=O)NC3Cc4ccccc4C3)no2)c(Cl)c1,4%,0%,13,-4%,-2%,-4
CC(C)(C)OC(=O)N1CCN(C(=O)Nc2ccc3c(c2)OCCO3)CC1,-4%,2%,26,0%,-1%,24*
COc1ccccc1-c1cc(C(=O)N2CCN(c3ccccc3)CC2)no1,-4%,2%,2,-4%,4%,-2
CSc1ccccc1OCc1cc(C(=O)NC2CCOC2)no1 (configuration not stated),5%,14%,49*,-4%,3%,49*
COc1ccc(C)cc1NC(=O)COC(=O)c1ccc2ccccc2n1,3%,4%,nt,nt,nt,nt
CCC(=O)Nc1ccc2c(c1)C(=O)c1ccccc1C2=O,-21%,0%,76*,-6%,-3%,36*
Cc1ccc(COc2coc(CO)cc2=O)cc1,-6%,4%,37,1%,3%,38*
COc1ccc(N2C(=O)c3ccccc3C2O)cc1 (configuration not stated),17%,-1%,nt,-7%,10%,20*
CCc1ccc(OCCn2cccn2)cc1,5%,5%,59*,4%,1%,34*
Cc1cccc(-c2nnc(SCc3ccccc3)o2)c1,?,4%,92*,0%,2%,28*
CC(C)(C)c1ccccc1NC(=O)CSc1nc(-c2cccs2)cc(C(F)(F)F)n1,nt,0%,nt,nt,nt,nt
CN(Cc1ccccc1)C(=O)c1ccccc1NC(=O)C1=CSCCO1,6%,0%,-5,1%,nt,1
CCOc1ccc(NC(=O)c2cnn3c2NC(C)=C(C(=O)Nc2ccc(Cl)cc2)C3c2ccc(OC)c(OC)c2)cc1 (configuration not stated),nt,1%,nt,nt,nt,nt
Cc1cccc(/C=N/n2c(COc3ccccc3)n[nH]c2=S)c1,18%,?,-5,0%,?,9
O=C(Nc1ccc(-c2nc3cc(Cl)ccc3o2)cc1)c1cc2ccccc2o1,nt,6%,nt,nt,nt,nt
COc1cccc(C2=NS(=O)(=O)N(C)C(C(=O)Nc3cccc(O)c3)=C2)c1,nt,3%,nt,nt,nt,nt
CC1C=CCCOC1c1ccccc1 (configuration not stated),nt,nt,nt,nt,1%[12.9 µM],nt
CCc1nonc1NC(=O)c1oc2ccc(C)cc2c1C,1%,-2%,45*,-2%,nt,36*

# Screening results: PubChem, National Center for Advancing Translational Sciences (NCATS)
